Bioassay records from PubChem BioAssay.
TDP1 cell noCPT – qHTS for Inhibitors of human tyrosyl-DNA phosphodiesterase 1 (TDP1): qHTS in cells in absence of CPT; AID 686978, 2013; Potency, µM (top dose mostly 46.2 µM), hits mostly inhibitors; DT40 Tdp1-/- hTDP1 cells, no CPT, ATP luminescence, 48 h; 15% of 420,000 active; also: nearly all actives have a fitted effect of over 55% in size
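Camptothecin absent (DMSO only). Human TDP1-complemented DT40 knockout cells, 400 cells/well, 37 °C for minimum 48 hr; ATP measured via CellTiter-Glo, 30 min dark incubation, luminescence.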
SW480 rereplic – inducers of DNA re-replication in SW480 colon cancer cells; SW480 DNA re-replication, Hoechst DNA content imaging, 48 h; Potency, µM (top dose mostly 46.1 µM), most hits filed as activators; 1.8% of 340,000 active; AID 624297; also: nearly all actives have a fitted effect of over 55% in size
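Treated cells incubate 48 hr (37 C, 5% CO2), are stained 40 min with Hoechst, and nuclear fluorescence is enumerated; a rise in nuclei with high DNA signal marks re-replication.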
IL1B secr inh – blocks inflammasome-driven IL-1 beta release | THP-1 LPS/ATP IL-1B secretion, AlphaLISA, 16 h; hits give low values | activity change, % at 57.5 µM | 4.7% of 360,000 active; in the data active = activity change below about -50%; inconclusive = mostly about -30% to -49%
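Secreted IL-1B measured by AlphaLISA bead assay after 16 h compound exposure of THP-1 cells; compounds (final up to 57.5 uM) added 1 h before LPS (250 ng/mL) and ATP (1.25 mM) stimulation; lower signal means less secretion.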
DT40 TDP1 CPT – growth inhibition of DT40 Tdp1-/-;hTDP1 cells with camptothecin (screen for TDP1 inhibitors); chicken DT40 Tdp1-/-;hTDP1 cells + 20 nM CPT, ATP luminescence, 48 h; Potency, µM (titrated, usually from 46.2 µM), hits mostly inhibitors; 12% of 420,000 active; also: nearly all actives have a fitted effect of over 55% in size
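Chicken DT40 Tdp1-/- cells complemented with human TDP1, 400 cells/well, exposed to compounds plus 20 nM camptothecin for at least 48 h at 37 C; viability read as ATP content by CellTiter-Glo luminescence.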
MCF10A rereplic – inducers of DNA re-replication in MCF 10A breast cells | MCF 10A DNA re-replication, Hoechst nuclear intensity, 48 h | Potency, µM (series often up to 46.1 µM), hits mostly activators | 2.9% of 350,000 active; also: nearly all actives have a fitted effect of over 50% in size
BCR signal inh – blocks chronic active B-cell receptor signaling; ABC-DLBCL IkBa-CBG/CBR reporter, luminescence ratio, 4 h; 0.05% of 340,000 active; Potency, µM (highest dose often 46.1 µM), most hits filed as inhibitors; active = well fitted inhibition curve with a large enough effect in the signal ratio, with a control signal flat, not every such curve was filed as active; inconclusive = small, poorly fitted or top-dose-only effect, or effect the other way, or a change in a side signal; the % refers to the signal ratio
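Concentration-response series (up to 46 uM) were applied to TMD8 dual-reporter cells for 4 h at 37C with doxycycline. Green/red ratio, after filter-overlap correction, defined %Activity; red signal alone was normalised to basal cells and zero luminescence.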
Each line names hits and unclear results; the compound was inactive in the other large screens; ! = repeats disagree. Hits are enriched below; roughly 19% of the tested compounds scored in any of these assays. Unless noted, calls follow the shape of the dose curve; as a rule, active = well fitted curve in the direction sought with a large enough effect; inconclusive = small, poorly fitted or top-dose-only effect, or another doubt; inactive = no such curve, though single readings can be large; an effect the other way counts as inactive or inconclusive.

c1cc2n(c1)-c1c(ccc3c1OCO3)CNC2c1ccc2c(c1)OCO2 (configuration not stated)	TDP1 cell noCPT 13µM, DT40 TDP1 CPT inconclusive
CN(C)Cc1c[nH]c2ccccc12	TDP1 cell noCPT 13µM!, DT40 TDP1 CPT 12µM
CC(C)[N+](C)(C)CC(O)CN(c1ccccc1)c1ccccc1 (configuration not stated)	DT40 TDP1 CPT inconclusive
O=C1NC(=O)C(CCc2ccccn2)(Cc2ccc3c(c2)OCO3)C(=O)N1CCc1ccccc1 (configuration not stated)	TDP1 cell noCPT inconclusive, DT40 TDP1 CPT inconclusive, BCR signal inh inconclusive
CC(=O)O[C@H]1C[C@H](O[C@H]2[C@@H](O)C[C@H](O[C@H]3[C@@H](O)C[C@H](OC4CC[C@@]5(C)[C@H](CC[C@@H]6[C@@H]5CC[C@]5(C)[C@@H](C7=CC(=O)OC7)CC[C@]65O)C4)O[C@@H]3C)O[C@@H]2C)O[C@H](C)[C@H]1O[C@@H]1O[C@H](CO)[C@@H](O)[C@H](O)[C@H]1O (some centres not stated)	TDP1 cell noCPT 0.3µM, DT40 TDP1 CPT 0.34µM (no result: SW480 rereplic, IL1B secr inh, MCF10A rereplic, BCR signal inh)
CN1CCN(C(=O)O[C@H]2c3nccnc3C(=O)N2c2ccc(Cl)cn2)CC1	none
CC1(C)N(O)C(c2ccc(C(=O)O)cc2)=[N+]([O-])C1(C)C	none (no result: SW480 rereplic, IL1B secr inh, MCF10A rereplic, BCR signal inh)
C[C@]12CC[C@@H](O)CC1=CCC1C2CC[C@@]2(C)C1CC[C@@H]2N (some centres not stated)	TDP1 cell noCPT 21µM, SW480 rereplic inconclusive, DT40 TDP1 CPT inconclusive, MCF10A rereplic inconclusive
CC(C)C[C@H]1COc2cc(N3CCN(C)CC3)ccc2S(=O)(=O)N1	TDP1 cell noCPT inconclusive (no result: SW480 rereplic, MCF10A rereplic, BCR signal inh)
COC(=O)C(O)(c1ccc(N(C)C(=O)c2cccs2)cc1)C(F)(F)F (configuration not stated)	TDP1 cell noCPT inconclusive, DT40 TDP1 CPT 3.3µM, BCR signal inh inconclusive
CC1OC(=O)C(C(C)C)NC(=O)C(C(C)C)OC(=O)C(C(C)C)NC(=O)C(C)OC(=O)C(C(C)C)NC(=O)C(C(C)C)OC(=O)C(C(C)C)NC(=O)C(C)OC(=O)C(C(C)C)NC(=O)C(C(C)C)OC(=O)C(C(C)C)NC1=O (configuration not stated)	TDP1 cell noCPT 0.22µM, DT40 TDP1 CPT 0.18µM (no result: SW480 rereplic, IL1B secr inh, MCF10A rereplic, BCR signal inh)
C[C@@H]1O[C@@H](O[C@@H]2C=C3CC[C@@H]4[C@@H](CC[C@]5(C)[C@H](c6ccc(=O)oc6)CC[C@@]45O)[C@@]3(C)CC2)[C@H](O)[C@H](O)[C@H]1O	TDP1 cell noCPT inconclusive, DT40 TDP1 CPT 0.282µM (no result: SW480 rereplic, IL1B secr inh, MCF10A rereplic, BCR signal inh)
O=C1/C(=C\c2cccnc2)N2CCC1CC2	TDP1 cell noCPT inconclusive, IL1B secr inh inconclusive
NC1CCc2cc(O)c(O)cc2C1 (configuration not stated)	TDP1 cell noCPT 13µM, DT40 TDP1 CPT 20.6µM
COC(=O)C12CCc3c(ccc4cc(OC)ccc34)C1=CC(=O)C2 (configuration not stated)	TDP1 cell noCPT inconclusive (no result: BCR signal inh)
CCOC(=O)c1ncn2c1CN(C)C(=O)c1c(I)cccc1-2	none (no result: SW480 rereplic, IL1B secr inh, MCF10A rereplic, BCR signal inh)
O=c1cc(O)c2ccccc2[nH]1	MCF10A rereplic inconclusive
C[C@]12CCC3=C4CCC(=O)C=C4CC[C@H]3C1CC[C@@H]2O (some centres not stated)	TDP1 cell noCPT inconclusive
O=C(CCCc1nc(-c2ccc(Cl)cc2)no1)NCC1CCCO1 (configuration not stated)	TDP1 cell noCPT 18µM, DT40 TDP1 CPT inconclusive
O=S1(=O)NCC2(CC2)CN1Cc1ccccc1	none (no result: SW480 rereplic, MCF10A rereplic, BCR signal inh)
CC(C)[C@H](N)C(=O)OCCOCn1cnc2c(=O)[nH]c(N)nc21	TDP1 cell noCPT 2.9µM, DT40 TDP1 CPT 1.8µM, MCF10A rereplic inconclusive
Cc1nnc(NC(=O)c2cccn(Cc3ccc(Cl)cc3)c2=O)s1	none (no result: SW480 rereplic, IL1B secr inh, MCF10A rereplic, BCR signal inh)
O=C(CCCc1ccc(N(CCCl)CCCl)cc1)NCc1ccccc1	TDP1 cell noCPT 0.73µM, DT40 TDP1 CPT 0.73µM (no result: SW480 rereplic, MCF10A rereplic, BCR signal inh)
CCC1=C(C)C(N2CCOCC2)=NP(N2CCOCC2)(N2CCOCC2)=N1	none
Cc1ccc(Cn2nc(C)c(C=O)c2Cl)cc1	none
C[C@]12CC[C@H](N)CC1=CCC1C2CC[C@@]2(C)C1CC[C@@H]2O (some centres not stated)	TDP1 cell noCPT inconclusive, SW480 rereplic 18µM, DT40 TDP1 CPT 18µM, MCF10A rereplic inconclusive, BCR signal inh inconclusive
CCOC(=O)C(=CNc1ccc(C(O)(C(=O)OCC)C(F)(F)F)cc1C)C(=O)OCC (configuration not stated)	TDP1 cell noCPT 12µM, DT40 TDP1 CPT 21µM, MCF10A rereplic inconclusive, BCR signal inh inconclusive
CCCN(CC1CC1)CC(O)c1ccccc1 (configuration not stated)	TDP1 cell noCPT 18µM, DT40 TDP1 CPT 16µM
Clc1ccc(CN2C3=NCCN3c3ccccc32)cc1Cl	TDP1 cell noCPT 16µM, SW480 rereplic inconclusive, DT40 TDP1 CPT inconclusive, BCR signal inh inconclusive (no result: IL1B secr inh)
O=C1NC(=O)N(c2ccc3c(c2)OCO3)C(=O)/C1=C/c1ccsc1	MCF10A rereplic inconclusive
Cc1ccc(OCC(=O)N2CCN(CCc3ccncc3)CC2)cc1C	none (no result: SW480 rereplic, IL1B secr inh, MCF10A rereplic, BCR signal inh)
CCCCn1c(O)c(/C(CC)=N/N2CCCCC2c2cccnc2)c(=O)[nH]c1=S (configuration not stated)	TDP1 cell noCPT inconclusive, IL1B secr inh -64, DT40 TDP1 CPT inconclusive, MCF10A rereplic inconclusive
O=C(CSc1nnc(NC(=O)c2cc(Br)ccc2Cl)s1)NCC1CCCO1 (configuration not stated)	SW480 rereplic inconclusive
CC(C)NC(=O)C(C)N1CCN(S(=O)(=O)c2ccc3ccccc3c2)CC1 (configuration not stated)	TDP1 cell noCPT 14.6µM, DT40 TDP1 CPT 18.4µM
O=C1NC(=O)N(c2ccc3c(c2)OCO3)C(=O)/C1=C/c1cccs1	TDP1 cell noCPT inconclusive, SW480 rereplic inconclusive, IL1B secr inh -103.8, DT40 TDP1 CPT inconclusive, BCR signal inh inconclusive
COc1ccc2[nH]c3c(c2c1)CCN=C3C	SW480 rereplic inconclusive, BCR signal inh inconclusive
O=C1/C(=C\c2ccc(Cl)c(Cl)c2)N2CCC1CC2	TDP1 cell noCPT inconclusive, IL1B secr inh -79.3, MCF10A rereplic inconclusive
CC1=CC(C)CC(C)OC(=O)CC(c2ccc(O)cc2)NC(=O)C(Cc2c(Br)[nH]c3ccccc23)N(C)C(=O)C(C)NC(=O)C(C)C1 (configuration not stated)	TDP1 cell noCPT 0.0146µM, SW480 rereplic 0.116µM, DT40 TDP1 CPT 0.0259µM, MCF10A rereplic inconclusive (no result: BCR signal inh)
COC(=O)c1cc(NC(=O)Cn2nc(-c3ccccc3)c3c(c2=O)CCCC3)cc(C(=O)OC)c1	TDP1 cell noCPT 18.4µM, DT40 TDP1 CPT inconclusive (no result: SW480 rereplic, IL1B secr inh, MCF10A rereplic, BCR signal inh)
